# Assay results: the supplement of paper PMC10849652
# About 7,900 targets were measured; listed, in parts, are those with a hit and a random draw of the rest. About 0.6% of all pairs of compound and target were hits. Unmarked numbers belong to inactive results.
# Compound: CCCCN(Cc1ccc(C(=O)NO)cc1)C(=O)Nc1ccccc1 [Nexturastat A]
# Assay: log2 fold change, soluble protein after heating vs DMSO (PISA); higher = thermal stabilisation; K562 cells, 10 uM, 30 min; active = over 0.2 and 3.5 SD of the protein, either way, in both replicates (recomputed)
# Procedure, shortened: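 Quantification of soluble protein used TMTpro 16plex LC-MS/MS, with channel sums equalised. Samples were the supernatant after 21,000xg for 90 min of pooled aliquots from K562 cells (2×10^6 cells/mL) treated with 10 μM compound for 30 min, heated for 3 min over 48°C-58°C, and extracted in PBS with 0.5% NP-40 at 4°C. Values, from duplicates, describe thermal stability against control samples on a log2 fold-change scale.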
# Chain of UniProt Q9BTU6 (Q9BTU6 whole entry, looked up): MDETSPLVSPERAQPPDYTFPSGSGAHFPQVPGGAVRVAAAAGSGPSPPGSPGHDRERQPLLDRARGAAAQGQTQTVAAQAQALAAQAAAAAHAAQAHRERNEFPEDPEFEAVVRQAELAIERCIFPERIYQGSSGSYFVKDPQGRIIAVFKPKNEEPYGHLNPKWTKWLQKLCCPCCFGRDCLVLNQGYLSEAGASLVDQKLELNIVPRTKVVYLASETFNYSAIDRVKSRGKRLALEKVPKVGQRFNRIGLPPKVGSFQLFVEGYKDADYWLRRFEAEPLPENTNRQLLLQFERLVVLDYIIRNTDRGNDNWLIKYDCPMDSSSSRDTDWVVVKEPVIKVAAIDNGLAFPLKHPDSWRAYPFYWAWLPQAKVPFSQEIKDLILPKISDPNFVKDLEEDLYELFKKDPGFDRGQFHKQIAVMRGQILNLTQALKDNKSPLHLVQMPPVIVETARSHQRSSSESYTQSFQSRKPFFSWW
# Chain of UniProt O15067 (O15067 whole entry, looked up): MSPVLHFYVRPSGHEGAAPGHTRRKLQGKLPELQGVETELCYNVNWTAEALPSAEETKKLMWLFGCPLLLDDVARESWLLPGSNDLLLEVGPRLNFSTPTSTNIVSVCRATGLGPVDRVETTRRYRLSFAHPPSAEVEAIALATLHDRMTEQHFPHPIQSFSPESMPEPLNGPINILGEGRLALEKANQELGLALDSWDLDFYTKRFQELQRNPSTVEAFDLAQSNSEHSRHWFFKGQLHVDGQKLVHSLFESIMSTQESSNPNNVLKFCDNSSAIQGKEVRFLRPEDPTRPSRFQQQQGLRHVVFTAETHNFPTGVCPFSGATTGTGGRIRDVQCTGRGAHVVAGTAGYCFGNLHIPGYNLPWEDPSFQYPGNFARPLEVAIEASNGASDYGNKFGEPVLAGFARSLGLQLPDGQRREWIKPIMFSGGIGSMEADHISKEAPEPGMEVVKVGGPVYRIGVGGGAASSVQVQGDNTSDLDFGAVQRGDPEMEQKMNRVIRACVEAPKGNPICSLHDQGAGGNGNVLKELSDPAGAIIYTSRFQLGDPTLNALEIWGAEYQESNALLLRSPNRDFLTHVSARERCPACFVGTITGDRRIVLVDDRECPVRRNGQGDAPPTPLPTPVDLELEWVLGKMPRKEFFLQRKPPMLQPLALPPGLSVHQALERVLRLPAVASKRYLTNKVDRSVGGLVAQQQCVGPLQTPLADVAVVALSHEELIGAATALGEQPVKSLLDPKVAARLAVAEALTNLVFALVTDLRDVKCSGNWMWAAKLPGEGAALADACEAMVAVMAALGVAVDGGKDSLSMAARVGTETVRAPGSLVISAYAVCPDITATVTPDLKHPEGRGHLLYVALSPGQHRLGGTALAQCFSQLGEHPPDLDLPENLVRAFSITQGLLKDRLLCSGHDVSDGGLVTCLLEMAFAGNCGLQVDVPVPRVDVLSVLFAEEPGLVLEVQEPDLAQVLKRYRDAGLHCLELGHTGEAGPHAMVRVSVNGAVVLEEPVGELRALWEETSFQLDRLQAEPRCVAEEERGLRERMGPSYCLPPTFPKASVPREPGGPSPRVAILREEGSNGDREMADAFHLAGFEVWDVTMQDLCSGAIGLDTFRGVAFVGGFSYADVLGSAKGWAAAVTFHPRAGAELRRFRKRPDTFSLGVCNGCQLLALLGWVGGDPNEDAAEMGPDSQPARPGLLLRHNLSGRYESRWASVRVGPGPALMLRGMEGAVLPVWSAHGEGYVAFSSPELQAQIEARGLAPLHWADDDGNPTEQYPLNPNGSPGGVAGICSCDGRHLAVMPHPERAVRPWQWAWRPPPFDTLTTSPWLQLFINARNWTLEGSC
# Chain of UniProt Q16537 (Q16537 whole entry, looked up): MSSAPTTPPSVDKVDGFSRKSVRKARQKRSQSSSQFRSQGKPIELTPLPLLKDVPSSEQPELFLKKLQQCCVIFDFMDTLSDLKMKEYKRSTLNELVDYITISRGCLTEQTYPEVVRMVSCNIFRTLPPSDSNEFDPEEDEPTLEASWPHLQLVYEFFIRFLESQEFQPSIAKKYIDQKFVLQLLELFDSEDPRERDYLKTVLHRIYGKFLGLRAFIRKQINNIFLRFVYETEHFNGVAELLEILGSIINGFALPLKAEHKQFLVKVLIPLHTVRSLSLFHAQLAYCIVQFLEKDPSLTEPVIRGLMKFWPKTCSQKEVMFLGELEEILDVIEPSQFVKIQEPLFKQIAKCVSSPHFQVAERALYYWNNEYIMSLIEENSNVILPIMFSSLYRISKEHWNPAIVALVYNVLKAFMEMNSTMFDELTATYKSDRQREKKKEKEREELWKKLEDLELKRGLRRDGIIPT
# Chain of UniProt Q08752 (Q08752 whole entry, looked up): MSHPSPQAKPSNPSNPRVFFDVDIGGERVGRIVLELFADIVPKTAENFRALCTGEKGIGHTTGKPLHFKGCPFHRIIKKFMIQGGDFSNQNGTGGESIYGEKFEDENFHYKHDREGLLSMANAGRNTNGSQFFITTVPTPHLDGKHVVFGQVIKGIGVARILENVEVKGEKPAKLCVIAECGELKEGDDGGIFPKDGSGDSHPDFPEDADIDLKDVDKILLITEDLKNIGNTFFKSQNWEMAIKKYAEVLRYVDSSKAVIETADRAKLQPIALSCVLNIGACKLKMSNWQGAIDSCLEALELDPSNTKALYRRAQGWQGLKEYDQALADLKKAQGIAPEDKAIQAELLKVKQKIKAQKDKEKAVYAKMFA
# Chain of UniProt Q5JVF3 (Q5JVF3 whole entry, looked up): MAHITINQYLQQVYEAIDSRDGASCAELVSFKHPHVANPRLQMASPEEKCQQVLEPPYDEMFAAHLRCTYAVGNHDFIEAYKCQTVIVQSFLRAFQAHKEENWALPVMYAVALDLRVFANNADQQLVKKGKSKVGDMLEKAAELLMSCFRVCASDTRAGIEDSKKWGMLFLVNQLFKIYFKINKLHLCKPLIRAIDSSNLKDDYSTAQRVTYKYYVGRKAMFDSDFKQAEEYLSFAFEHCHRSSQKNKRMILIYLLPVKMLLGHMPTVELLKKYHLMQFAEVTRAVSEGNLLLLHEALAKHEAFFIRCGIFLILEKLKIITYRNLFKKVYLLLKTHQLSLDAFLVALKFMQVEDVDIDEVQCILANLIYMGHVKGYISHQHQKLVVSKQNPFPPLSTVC
# Chain of UniProt Q9BRP1 (Q9BRP1 whole entry, looked up): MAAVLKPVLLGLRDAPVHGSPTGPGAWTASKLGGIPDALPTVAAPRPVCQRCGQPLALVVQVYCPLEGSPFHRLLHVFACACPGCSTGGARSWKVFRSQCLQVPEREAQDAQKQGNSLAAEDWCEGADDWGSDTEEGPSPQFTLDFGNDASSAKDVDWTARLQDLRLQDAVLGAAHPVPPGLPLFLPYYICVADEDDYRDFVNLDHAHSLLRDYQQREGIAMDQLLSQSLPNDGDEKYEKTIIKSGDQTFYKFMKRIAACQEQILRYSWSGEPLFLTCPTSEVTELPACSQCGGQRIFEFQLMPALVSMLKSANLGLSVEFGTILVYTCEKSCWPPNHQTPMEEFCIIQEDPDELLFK
# Chain of UniProt Q9Y3E5 (Q9Y3E5 whole entry, looked up): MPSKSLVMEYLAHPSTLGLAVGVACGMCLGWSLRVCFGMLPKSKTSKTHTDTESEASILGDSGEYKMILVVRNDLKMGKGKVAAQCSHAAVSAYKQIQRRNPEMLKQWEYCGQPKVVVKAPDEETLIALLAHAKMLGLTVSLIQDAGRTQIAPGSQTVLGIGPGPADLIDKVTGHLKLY
# Chain of UniProt Q53EL6 (Q53EL6 whole entry, looked up): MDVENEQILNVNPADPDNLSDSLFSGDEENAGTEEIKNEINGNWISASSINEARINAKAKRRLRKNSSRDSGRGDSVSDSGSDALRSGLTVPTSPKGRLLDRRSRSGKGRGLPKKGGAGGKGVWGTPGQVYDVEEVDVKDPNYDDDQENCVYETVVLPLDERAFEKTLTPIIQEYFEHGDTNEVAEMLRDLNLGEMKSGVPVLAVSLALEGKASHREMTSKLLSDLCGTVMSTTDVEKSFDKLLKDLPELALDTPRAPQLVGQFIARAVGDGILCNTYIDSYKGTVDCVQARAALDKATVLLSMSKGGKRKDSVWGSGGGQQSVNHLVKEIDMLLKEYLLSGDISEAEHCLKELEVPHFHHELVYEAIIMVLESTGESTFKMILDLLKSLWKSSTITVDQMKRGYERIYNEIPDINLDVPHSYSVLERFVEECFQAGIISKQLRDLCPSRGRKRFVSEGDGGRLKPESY
# Chain of UniProt P14618 (P14618 whole entry, looked up): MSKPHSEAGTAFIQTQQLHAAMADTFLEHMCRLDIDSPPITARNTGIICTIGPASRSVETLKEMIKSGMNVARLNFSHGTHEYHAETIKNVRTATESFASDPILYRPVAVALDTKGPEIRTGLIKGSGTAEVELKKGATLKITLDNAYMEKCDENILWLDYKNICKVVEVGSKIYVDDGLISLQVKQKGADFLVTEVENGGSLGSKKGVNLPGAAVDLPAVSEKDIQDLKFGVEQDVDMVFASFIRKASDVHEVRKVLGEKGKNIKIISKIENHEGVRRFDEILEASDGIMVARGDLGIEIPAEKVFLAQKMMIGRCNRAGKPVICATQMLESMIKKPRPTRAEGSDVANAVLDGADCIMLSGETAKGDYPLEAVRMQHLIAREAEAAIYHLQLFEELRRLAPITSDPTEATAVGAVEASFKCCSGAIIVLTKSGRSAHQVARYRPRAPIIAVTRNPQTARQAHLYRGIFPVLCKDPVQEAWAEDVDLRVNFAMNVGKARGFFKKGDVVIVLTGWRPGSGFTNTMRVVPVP
# Chain of UniProt O15305 (O15305 whole entry, looked up): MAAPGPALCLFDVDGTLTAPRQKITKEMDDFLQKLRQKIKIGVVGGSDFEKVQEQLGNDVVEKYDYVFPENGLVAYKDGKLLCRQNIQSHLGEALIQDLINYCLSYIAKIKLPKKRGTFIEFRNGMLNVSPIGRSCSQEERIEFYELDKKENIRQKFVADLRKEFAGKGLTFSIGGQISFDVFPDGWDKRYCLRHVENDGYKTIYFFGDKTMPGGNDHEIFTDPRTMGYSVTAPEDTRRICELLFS
# Chain of UniProt Q9Y2Y1 (Q9Y2Y1 whole entry, looked up): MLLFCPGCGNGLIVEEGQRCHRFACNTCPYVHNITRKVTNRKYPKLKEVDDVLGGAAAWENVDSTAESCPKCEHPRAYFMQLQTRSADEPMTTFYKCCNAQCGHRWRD
row,Target,log2 fold change
1,POLR2M (UniProt P0CAP2),-0.019
2,PCID2 (UniProt Q5JVF3),0.153
3,PMPCA (UniProt Q10713),-0.102
4,POLA1 (UniProt P09884),-0.064
5,PDE2A (UniProt O00408),-0.054
6,PDCD4 (UniProt Q53EL6),-0.11
7,PURA (UniProt Q00577),0.112
8,PPP1R14A (UniProt Q96A00),-0.006
9,PMM2 (UniProt O15305),-0.124
10,PTRH2 (UniProt Q9Y3E5),-0.078
11,PPP2R5E (UniProt Q16537),0.003
12,PFAS (UniProt O15067),-0.081
13,PPP2R5A (UniProt Q15172),-0.017
14,PHKG2 (UniProt P15735),0.002
15,PKM (UniProt P14618),-0.054
16,PSMD12 (UniProt O00232),0.047
17,PRKAR1B (UniProt P31321),0.015
18,POLR2K (UniProt P53803),-0.162
19,PLCB3 (UniProt Q01970),-0.019

row,Target,log2 fold change
1,PLIN2 (UniProt Q99541),0.082
2,POTEI (UniProt P0CG38),-0.071
3,PTP4A1 (UniProt Q93096),0.002
4,PI4K2A (UniProt Q9BTU6),-0.005
5,POLR3K (UniProt Q9Y2Y1),-0.04
6,PEX16 isoform 2 (UniProt Q9Y5Y5),-0.033
7,PIGT (UniProt Q969N2),0.031
8,PRKAA1 isoform 2 (UniProt Q13131),-0.042
9,PTRHD1 (UniProt Q6GMV3),0.074
10,PPIL2 (UniProt Q13356),-0.059
11,PEX13 (UniProt Q92968),0.116
12,PSMD2 (UniProt Q13200),0.024
13,PPID (UniProt Q08752),0.008
14,POLD1 (UniProt P28340),0.02
15,PDCD2L (UniProt Q9BRP1),0
16,PRKAB1 (UniProt Q9Y478),-0.002
17,PSMD7 (UniProt P51665),0.145
18,PYGL (UniProt P06737),-0.018
